The results in this text go back to PubChem BioAssay (NCATS).

“And” between values parts separate entries of the source, which are not always exact repeats. Equal entries are not always repeated. A number with no mark means an inactive call. The source made the active and inactive calls. The call rests on the fitted dose curve; in most records, active means well fitted activation curve with a large enough effect; inconclusive means small, poorly fitted or top-dose-only effect; inactive means flat fitted curve, though single readings scatter.

The assay in a line: Cellular Toxicity (caspase-3) N2a (AID 665).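 Further: compound exposure lasted 16 h at 37 °C before readout.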 To be noted: N2a cells, luminescence, normalized: DMSO 0%, 10 µM staurosporine 100%; at 92.2 µM (top of the series). The text has this: NIH Chemical Genomics Center [NCGC]
NIH Molecular Libraries Screening Centers Network [MLSCN]
National Institutes of Environmental Health Sciences [NIEHS]
National Toxicology Program [NTP]
We have developed a 1536-well cell-based assay for quantitative high throughput screening (qHTS) against a number of cell lines to determine in vitro caspase 3/7 activity of small molecules. This particular assay uses the N2a cell line which is derived from mouse neuroblastoma.
NCGC Assay Protocol Summary:
The Caspase-Glo 3/7 assay (Promega) is a homogeneous method to measure caspase-3 and caspase-7 activities in cultured cells. The quantitation of caspase 3/7 activity is based on the cleavage of a peptide-aminoluciferin substrate. After caspase cleaves the substrate the free aminoluciferin is liberated and serves as the substrate of luciferase, which generates the light. The luminescent signal is proportional to the amount of caspase 3/7 activity present.
Using the Caspase-Glo 3/7 assay, the amount of caspase 3/7 activity was measured in the N2a cells with complete culture medium following compound treatment for 16 hours. The assay was performed in opaque white 1536-well plates. In the screen, staurosporine and doxorubicin were used as positive controls. Library compounds were measured for their ability to cause the activation of caspase 3/7 in the cell line, as reflected by an increase in luminescence signal, in a concentration-dependent manner. Data were normalized to the controls for basal activity (DMSO only) and 100% stimulation (10 uM staurosporine). AC50 values were determined from concentration-response data modeled with the standard Hill equation.
qHTS protocol for caspase 3/7 assay in mouse N2a cell line
[Step] [Parameter] [Value] [Description]
1. Reagent; 5 uL; 1500 mouse N2a cells/well
2. Time; 5 hr; 37 °C incubation
4. Controls; 23 nL; doxorubicin 7 pM to 100 uM & staurosporine 1.4 pM to 20 uM
5. Time; 16 hr; 37 °C incubation
6. Reagent; 5 uL; Caspase-Glo 3/7 reagent
7. Time; 1 hr; Room Temperature
8. Detection; Luminescence; Viewlux plate reader
Keywords: caspase 3/7, apoptosis, mouse N2a cell line, luminescence, NTPHTS, NTPHTS_NCGC, NIEHS, EPA, DSSTox, MLSMR, MLSCN, NIH Roadmap, qHTS, NCGC
For `CC(C)(C)OOC(C)(C)C`, the caspase-3 activation is 0.408%. As to `S=C=Nc1cccc2ccccc12`, the caspase-3 activation is 0.808%. The result for `COc1ccc(N)cc1` reads 1.03% and -0.467%. As for `Brc1ccc(Oc2cc(Br)c(Br)cc2Br)c(Br)c1`, the caspase-3 activation is 12.3% and 4.39%. For `c1ccc(OP(Oc2ccccc2)Oc2ccccc2)cc1` the value was 0.755%; for `CN=C=S`, 2.61%. With `Clc1ccc2ccccc2c1`, the caspase-3 activation is 4.04%.

As to `Clc1nc(Cl)nc(Cl)n1`, the caspase-3 activation is 1.31%. Regarding `C=CC(C)=O`, the caspase-3 activation is 0.266%. For `C=CC(=C)C` the value was -1.13%.

`Nc1c(Cl)c(Cl)nc(C(=O)O)c1Cl`: the caspase-3 activation was -2.12%. For `COC1=CC(=O)O[C@@H](/C=C/c2ccc3c(c2)OCO3)C1` the value was -17.2%; for `Nc1ccc(Br)cc1`, 0.277%; for `CCOc1ccc(N)cc1`, 6.79%. The result for `C[N+](C)(C)Cc1ccccc1` reads -0.692%.

In the case of `OCC1CO1` (stereo not given), the caspase-3 activation was -2.46%.

Consider `Clc1cc(Cl)c(-c2cc(Cl)c(Cl)cc2Cl)cc1Cl`, for which the caspase-3 activation is -0.702%. The result for `ClC(Cl)=C(c1ccc(Cl)cc1)c1ccc(Cl)cc1` reads 2.33% and 2.48%.

With `CC(C)(OO)c1ccccc1`, the caspase-3 activation is -2.62%. For `c1ccc2c(c1)CCCC2` the value was 1.3%. Take `Brc1ccccc1`: the caspase-3 activation was 0.903%. For `CCCCCCCCCc1ccc(O)cc1` the value was 98.6% (active).

Turning to `CC(=O)[O-].CC(=O)[O-].O.O.O.[Pb+2]`, the caspase-3 activation was 0.731% and -2.95%.

On to `COc1ccc(C=O)cc1OC`, for which the caspase-3 activation is -1.73%. For `O=NN(CCO)CCO` the value was -1.3%; for `BrCCBr`, -3.9%; for `C/C=C/c1ccc2c(c1)OCO2`, 0.0142%. `CNC(=O)O/N=C/C(C)(C)SC`: the caspase-3 activation was -2.85%.

Regarding `C=CCc1ccc(OC)cc1`, the caspase-3 activation was 0.258%. The result for `Cc1ccc2ccccc2c1` reads -4.52%. For `C=CC(=O)OCC` the value was -1.92%; for `C=CCc1ccc2c(c1)OCO2`, -4.3%; for `CC(C)(c1ccccc1)c1ccc(O)cc1`, 1.43%.

In the case of `c1nc[nH]n1`, the caspase-3 activation was -1.83%. For `Clc1nc(Cl)nc(Nc2ccccc2Cl)n1`, the caspase-3 activation was 0.587%.

Take `ClCBr`: the caspase-3 activation is -2%.

Take `ClC1=C(Cl)C2(Cl)C3C4CC(C5OC45)C3C1(Cl)C2(Cl)Cl` (stereo not given): the caspase-3 activation is -1.24%. With `CCOCN(C(=O)CCl)c1c(C)cccc1CC`, the caspase-3 activation was -0.109%. For `CC(C)(C)OO` the value was -2.06% and -1.93%; for `ClC1=C(Cl)C2(Cl)C3C4C=CC(C4)C3C1(Cl)C2(Cl)Cl` (stereo not given), 2.47%.
